From PubChem BioAssay AID504834 (National Center for Advancing Translational Sciences (NCATS), 2011)
About 22,000 (6.9%) of roughly 320,000 compounds were called active. Inconclusive results (about 27%) are left out. Many of the other results were omitted from the sample, so actives are more common in it than they were. Unmarked numbers belong to inactive results. Calls come from the whole dose curve; as a rule, active = well fitted inhibition curve with a large enough effect; inconclusive = small, poorly fitted or top-dose-only effect, or another doubt; inactive = no such curve, though single readings can be large or run the other way.

Test: Primary qHTS for delayed death inhibitors of the malarial parasite plastid, 96 hour incubation
Details: P. falciparum luciferase reporter growth; series mostly up to 28.7 µM; activity change, negative = inhibition: at the top concentration
Description: The goal of this screen is to discover new antimalarial compounds that act by inhibiting the development of the apicoplast in the malarial parasite Plasmodium falciparum. The biochemical processes that make this organelle essential for erythrocytic stage parasites are not well understood. However, antibiotics such as azithromycin and tetracycline, which target the apicoplast translational machinery, have a potent antimalarial effect.
We have developed a cell-based assay that measures parasite growth based on the expression of an integrated copy of a firefly luciferase reporter. To detect small molecules that cause this "delayed death" phenotype, erythrocytes infected with the luciferase-expressing parasites were incubated with compounds for either one or two generations, corresponding to 48 and 96 hours, respectively. Compounds that inhibit parasite growth in the second generation, but not the first, should be enriched in antimalarials that target the apicoplast. Growth inhibition is detected by a decrease in luciferase activity.
Assay Provider: David Fidock and Eric Ekland, Columbia University
Keywords: NIH Roadmap, MLPCN, MLI, MLSMR, qHTS, NCGC, qHTS, malaria, luciferase, viability
Four microliters of infected erythrocytes (2% hematocrit, 0.05% parasitemia final concentration) in culture medium were dispensed and the plates incubated for 96 hours at 37 C in 5% CO2. Two microliters of luciferase detection reagent was added and luminescence was detected by a ViewLux (PerkinElmer) reader.
% is set by controls: 0 for no effect and ±100 for the full control effect; potency is the fitted concentration of half-maximal effect.

SMILES | activity change, negative = inhibition [%] | Potency
O=C(COC(=O)CCCN1C(=O)c2cccc3cccc(c23)C1=O)NC1CCS(=O)(=O)C1 (configuration not stated) | 30.8 | –
COc1ccccc1C1C(C(N)=O)=C(C)Nc2nc(CCCO)nn21 (configuration not stated) | 9.37 | –
CCCc1nc2c(c(=O)c3ccccc3n2C)c(=O)n1C1CCCCCC1 | – | 14.7 µM (active)
CN(C)CCCNC(=S)N1CCN(c2nc(-c3ccccc3)cs2)CC1 | 0 | –
COc1ccccc1NC(=O)C1=C(C)NC2=C(C(=O)CCC2)C1c1ccc(C)o1 (configuration not stated) | 17.3 | –
CCOC(=O)C1(S(=O)(=O)c2ccc(Cl)cc2)CCN(Cc2ccccc2)CC1 | – | 2.94 µM (active)
O=C(O)C1CCC(CNS(=O)(=O)c2ccc(Br)cc2)CC1 (configuration not stated) | 2.75 | –
COc1ccc(NC(=O)CN2C(=O)COc3ccc(S(=O)(=O)N4CCOCC4)cc32)cc1 | -0.78 | –
CCOC(=O)CN1C(=O)C(=O)c2cc(C)ccc21 | 125 | –
CCCCn1c(N)c(N(CC)C(=O)c2ccc(N(C)S(=O)(=O)c3ccc(C)cc3)cc2)c(=O)[nH]c1=O | -16.1 | –
Cc1ccc(S(=O)(=O)N2CCC(C)CC2)cc1C(=O)NCc1ccccn1 | 6.35 | –
COc1ccc(-c2cc(C(F)(F)F)nc(NCc3cccnc3)n2)cc1 | – | 13.1 µM (active)
Cc1cccc(-n2c(=O)c3c(C)c(C)sc3n(CC(N)=O)c2=O)c1 | 32.2 | –
Oc1c(CN2CCCC2)cc(COCc2ccccc2)c2cccnc12 | – | 2.08 µM (active)
COc1cccc(NC(=O)CN(C)C(=O)CSCc2nc3scc(-c4cccs4)c3c(=O)[nH]2)c1 | 28.3 | –
CCCCn1c(=S)[nH]c2cc(S(=O)(=O)N3CCCCC3)ccc21 | – | 9.28 µM (active)
Cc1sc2c(c1C)c(=O)n(-c1ccccc1)c(=O)n2CC(=O)NCC1CCCO1 (configuration not stated) | 48.7 | –
Cc1ccc(NC(=O)Cc2nnc(SCC(=O)Nc3nncs3)n2C)cc1 | -28.1 | –
O=C(Nc1nnc(CCN2CCCCC2)s1)c1cccc(Cl)c1 | 29.8 | –
COc1cc(OC)c(N2CC(C(=O)Nc3cc(Cl)ccc3N3CCOCC3)CC2=O)cc1Cl (configuration not stated) | – | 11.7 µM (active)
CCCCc1cc(=O)oc2c(C)c(OCC(=O)N3CCC(C(N)=O)CC3)ccc12 | 19.5 | –
COC(=O)c1cc(CNC(=O)CC(C)c2ccccc2)ccc1OC (configuration not stated) | 2.52 | –
COc1ccccc1NC(=O)C1=C(C)NC(=O)NC1c1ccc(C)s1 (configuration not stated) | – | 6.57 µM (active)

SMILES | activity change, negative = inhibition [%] | Potency
Cc1ccc(Nc2nc(-c3ccc(O)cc3O)cs2)nc1 | 20.1 | –
COc1cccc(/C=C2\C=C(c3ccc(C)cc3)OC2=O)c1OC(C)=O | 32.9 | –
Cc1ccc(NC(=O)C(CC(=O)O)C2CCCO2)c(C)c1 (configuration not stated) | 8.69 | –
Cc1cc(O)ccc1-c1cnc2ccccc2n1 | – | 2.62 µM (active)
CCN(CC)C(=O)C(=O)Nc1cccc(Br)c1 | -5.94 | –
Cc1ccc(NC(=S)NCCc2ccc(Cl)cc2)c(C)c1 | -9.71 | –
O=C(CCc1nc2sc3c(c2c(=O)[nH]1)CCCC3)NCC(=O)Nc1ccccc1Br | 13.4 | –
CCc1nc2cccnc2n1-c1ccc(C(=O)O)cc1 | -9.55 | –
O=C(COc1ccccc1)N1CCN=C1SCc1cccc(F)c1 | 8.33 | –
Cc1ccc(Nc2ncnc3c2cnn3C)c(C)c1 | -14.4 | –
CCC(C)NC(=O)c1c(N)n(/N=C/c2cccs2)c2nc3ccccc3nc12 (configuration not stated) | – | 10.4 µM (active)
Cc1cccc(NC(=O)Cn2c(=O)n(Cc3ccccc3)c(=O)c3c(C)c(C)sc32)c1 | – | 14.7 µM (active)
Cc1cc(C)n2nc(C(=O)OCC(=O)N(C)CC(=O)Nc3ccc(F)cc3)nc2n1 | 7.58 | –
O=C(Nc1nonc1-c1ccc(Cl)cc1)c1ccco1 | 5.85 | –
CC(OC(=O)CN1C(=O)c2ccccc2C1=O)C(=O)c1ccccc1 (configuration not stated) | 13.1 | –
COc1ccc2oc(=N)c(C(=O)Nc3ccc(Br)cc3)cc2c1 | 257 | –
CN(CCC1CCOCC1)C(=O)CC1C(=O)NCCN1Cc1cccc(F)c1 (configuration not stated) | 81.9 | –
COc1ccccc1NC(=O)C1=C(C)Nc2ncnn2C1c1ccc(C)o1 (configuration not stated) | -29.5 | –
Cc1ccc(C(=O)NCCc2nnc(SCC(=O)Nc3cccc(C(=O)O)c3)n2C)cc1 | 4.52 | –
COc1ccccc1-c1c(C#N)c(N)nc2c1CCC2 | 14.8 | –
O=[N+]([O-])c1ccc(N2CCSCC2)cc1O | 23.3 | –
CCCc1cc(=O)oc2c(C)c(OC(C)C(=O)NCC(O)c3ccccc3)ccc12 (configuration not stated) | -15.3 | –
COc1ccc(-n2nc(C(=O)NCC(=O)Nc3cccc(C)n3)c3ccccc3c2=O)cc1 | 19.7 | –

SMILES | activity change, negative = inhibition [%] | Potency
Cc1cccc2c1N(CC(=O)OC(C)C)C(=O)C2=O | 38.3 | –
CC(=O)Nc1ccc(C(=O)C(Cc2ccccc2)N(C)C)cc1 (configuration not stated) | 2.69 | –
COCCn1c(SC(C)C(=O)NC2CC2)nnc1-c1cccc(C)c1 (configuration not stated) | 4.07 | –
COC(=O)c1ccc(NC(=O)c2cc(Cl)ccc2OC)cc1 | 0 | –
COc1cc(CCC(=O)N2CCN(c3ccccc3Cl)CC2)cc(OC)c1OC | -23.8 | –
CC(=O)Nc1cccc(-c2cnc3ccccc3n2)c1 | -1.47 | –
CCOc1ccc(S(=O)(=O)NCCCn2ccnc2)cc1NC(C)=O | – | 13.1 µM (active)
Cc1noc(C)c1COc1ccccc1C(=O)N(C)CC(=O)Nc1cccc(F)c1 | 16.9 | –
COc1cc(C(C)=O)ccc1OC(=O)CN1C(=O)c2ccccc2C1=O | 13.4 | –
COc1cc([N+](=O)[O-])ccc1NC(=O)COC(=O)CCOc1ccc(C)cc1 | -0.415 | –
O=C(Nc1nc(-c2ccc3c(c2)OCO3)cs1)c1ccncc1 | – | 4.15 µM (active)
C=CCn1c(COc2ccccc2F)nnc1SCC(=O)N1CC(=O)Nc2ccccc21 | – | 8.28 µM (active)
O=C(NC1CCCC1)C(c1c(F)cccc1Cl)N(C(=O)c1csnn1)C1CC1 (configuration not stated) | -4.38 | –
O=C(C1CC1)N1CCN=C1SCc1ccc(Cl)cc1 | 7.45 | –
CCOc1ccc(CN(CCCl)CCCl)cc1C(=O)OC | 64.7 | –
O=C(CNC(=O)c1ccccc1F)c1ccc(Br)cc1 | 68.4 | –
C[C@H](NC(=O)C1CC(=O)N(c2ccc3c(c2)OCCO3)C1)C(=O)N1CCC(C(=O)O)CC1 (some centres not stated) | -9.53 | –
CC1CCN(S(=O)(=O)c2ccc3c(ccn3CC(=O)O)c2)CC1 | -20.2 | –
O=C(CCNS(=O)(=O)c1cccs1)N1CCN(c2ccc(F)cc2)CC1 | -21.8 | –
O=C(COC(=O)C1CC2CCCC(C1)C2=O)NC(=O)c1ccccc1 (configuration not stated) | 11.2 | –
COC(=O)c1cc(NC(=O)c2nn(C)c(=O)c3ccccc23)cc(C(=O)OC)c1 | 59.9 | –
